An excerpt weighted towards active compounds, which were near 2.9% of everything screened.
PAFAH2 FP inh – PAFAH2 enzyme inhibitors, primary screen, biochemical, fluorescence polarization, human; Platelet-activating factor acetylhydrolase 2, cytoplasmic (Homo sapiens), Q99487; recombinant PAFAH2, FP-rhodamine activity probe; inhibition, % at 3.39 µM; 340,000 tested, 0.99% active; AID 492956, 2010;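 active means inhibition above the mean over all tested compounds plus 3 SD, cut at about 30% in these data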;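 further: inhibitors block probe labeling of enzyme so polarization drops; 0% = enzyme with DMSO and 100% = wells lacking PAFAH2 protein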
pPAFAH inh – pPAFAH enzyme inhibitors, primary screen, biochemical, fluorescence polarization, human. inhibition, % at 3.39 µM. 330,000 tested, 1.5% active. AID 463082, 2010. Platelet-activating factor acetylhydrolase (Homo sapiens), Q13093. recombinant pPAFAH, FP-rhodamine probe fluorescence polarization;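 active means inhibition above the mean inhibition across the screen plus 3 SD, cut at about 25% in these data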;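 further: inhibitors block binding of the rhodamine activity-based probe so polarization drops; 0% = enzyme with DMSO and 100% = wells lacking pPAFAH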
EBNA-1 inh – EBNA-1 DNA-binding inhibitors, primary screen, biochemical, fluorescence polarization; 300,000 tested, 0.34% active; AID 1950, 2009; inhibition, % at 14.8 µM; in the data active means inhibition above about 28%
PAFAH1B3 inh – PAFAH1B3 enzyme inhibitors, primary screen, biochemical, fluorescence polarization, human. Platelet-activating factor acetylhydrolase IB subunit alpha1 (Homo sapiens), Q15102. 340,000 tested, 0.28% active. recombinant PAFAH1B3, FP-rhodamine probe. inhibition, % at 3.39 µM;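 active means inhibition above the screen-wide average of all tested compounds plus 3 SD, cut at about 25% in these data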;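 further: 0% = enzyme with DMSO only and 100% = wells lacking PAFAH1B3 protein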
ZTA DNA inh – ZTA (EBV) inhibition in EBNA-1 counter-screen; P03206; ZTA-DNA binding, fluorescence polarization; inhibition, % at 11 µM; 320,000 tested, 0.15% active; in the data active means inhibition above about 33%
Target sequence (P03206 whole entry, looked up): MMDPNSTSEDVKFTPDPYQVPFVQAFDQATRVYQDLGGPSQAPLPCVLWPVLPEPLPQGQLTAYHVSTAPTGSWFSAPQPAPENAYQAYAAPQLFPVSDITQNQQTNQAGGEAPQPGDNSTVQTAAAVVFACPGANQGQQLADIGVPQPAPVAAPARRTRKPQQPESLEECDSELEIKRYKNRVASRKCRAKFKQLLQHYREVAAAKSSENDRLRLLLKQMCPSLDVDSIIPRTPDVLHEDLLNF
PAFAH1B2 FP inh – PAFAH1B2 enzyme inhibitors, primary screen, biochemical, fluorescence polarization, human | inhibition, % at 3.39 µM | 340,000 tested, 1.2% active | recombinant PAFAH1B2, FP-rhodamine activity probe | AID 492953, 2010 | Platelet-activating factor acetylhydrolase IB subunit alpha2 (Homo sapiens), P68402;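 active means inhibition above the mean of all tested compounds plus 3 SD, cut at about 24% in these data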;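 further: 0% = enzyme with DMSO and 100% = wells lacking PAFAH1B2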
Target sequence (P68402 whole entry, looked up): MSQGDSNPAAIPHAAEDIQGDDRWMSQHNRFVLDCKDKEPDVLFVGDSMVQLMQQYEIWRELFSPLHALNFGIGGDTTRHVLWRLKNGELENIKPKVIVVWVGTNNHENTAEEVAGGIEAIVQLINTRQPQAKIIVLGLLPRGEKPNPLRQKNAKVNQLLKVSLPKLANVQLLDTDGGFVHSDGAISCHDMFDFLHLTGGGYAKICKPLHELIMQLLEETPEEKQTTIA
pPAFAH confirm – pPAFAH (PLA2G7) enzyme inhibitors, confirmation, biochemical, fluorescence polarization, human | 2,300 tested, 72% active | shares compounds with pPAFAH inh | recombinant pPAFAH, FP-Rh probe fluorescence polarization | inhibition, % at 3.39 µM;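 active means mean inhibition of the triplicate above the hit cutoff set for the earlier primary screen, cut at about 25% in these data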;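 further: 0% = enzyme with DMSO and 100% = wells lacking pPAFAH enzyme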
* hit, by the source's call; . = no result shown.

SMILES	PAFAH2 FP inh	pPAFAH inh	EBNA-1 inh	PAFAH1B3 inh	ZTA DNA inh	PAFAH1B2 FP inh	pPAFAH confirm
CN(CCO)CCC(=O)NC1(C)CS(=O)(=O)CC1S(=O)(=O)O (centres undefined)	5	0	-3	-4	5	0	.
CCOC(=O)c1c(SC)[nH]c2c(Cl)cccc2c1=O	-6	-2	-15	-3	-12	0	.
COc1ccc(N2CCN(C(=O)CN3C(=O)NC(C)(C4CC4)C3=O)CC2)cc1 (centres undefined)	-8	0	.	1	-11	3	.
CCc1noc(C)c1C(=O)OCC(=O)NC(C)c1ccccc1 (centres undefined)	-2	35*	.	5	-2	-1	1
CNc1ccc2c3c(cccc13)C(=O)N(C)C2=O	71*	54*	-21	68*	-7	58*	39*
CC1=Nc2ccccc2/C1=C/c1sc(=N)n(-c2nccs2)c1O	24	56*	-5	16	2	9	51*
CC(=O)Nc1ccc2[nH]c3ccccc3c2c1	5	7	-2	8	0	2	.
C/C(=N\NC(=S)NCCc1ccccc1)c1ccc(C)cc1	-1	4	16	5	-8	2	.
CCOc1ccc2c(c1)C(=O)c1cc(OCC(=O)O)ccc1-2	1	37*	-3	8	20	3	7
O=C(COC(=O)C12CC3CC(CC(C3)C1)C2)NCc1ccccc1	29	3	.	7	.	6	.
CCCn1nc([N+](=O)[O-])c(C(C#N)c2nc3ccccc3s2)c(Cl)c1=O (centres undefined)	60*	56*	4	14	26	15	51*
Cc1cc(C)cc(C(=O)NCC(=O)OCc2c(C)noc2C)c1	6	37*	23	1	-12	7	5
O=C(O)CCCN1C(=O)C(=O)/C(=C(/O)c2ccccc2)C1/C=C/c1ccccc1 (centres undefined)	4	4	-1	1	17	6	.
COC(=O)c1ccccc1NC(=O)CCC(=O)N1CCSc2ccccc21	1	41*	-13	-2	-7	9	4
Cc1ccc(N=Cc2cccc(O)c2O)c(C)c1	9	37*	1	17	-6	10	10
O=C(OCc1cc(=O)n2ccsc2n1)c1ccccc1O	3	0	.	2	.	5	.
Cc1cc(C)c(C)c(C(=O)COC(=O)CNC(=O)CN2C(=O)c3ccccc3C2=O)c1C	-8	7	13	-5	22	-1	.
O=C(O)c1ccccc1Nc1cccc(OCc2ccc3ccccc3n2)c1	11	36*	1	7	-2	9	31*
CC(=O)c1ccc(NC(=O)CSc2nnc(-c3ccco3)c(-c3ccco3)n2)cc1	27	46*	-7	17	6	2	15
CCOc1ccc(C(=O)C(C)OC(=O)c2nc(Cl)ccc2Cl)cc1 (centres undefined)	1	-3	-6	-1	-3	1	.
O=C(CCNC(=O)c1ccc([N+](=O)[O-])cc1)NCc1cccs1	-5	5	.	8	.	6	.
CCC(C)N(C(=O)COC(=O)c1cc([N+](=O)[O-])ccc1N1CCOCC1)C1CCS(=O)(=O)C1 (centres undefined)	1	40*	2	2	-1	5	1
COc1ccc(C(=O)CC(=O)C(=O)Nc2ccc([N+](=O)[O-])cc2C)cc1	-8	48*	2	15	4	6	8
Nc1ccc(O)cc1C(=O)OCC(=O)c1ccc(C2CCCCC2)cc1	12	51*	-5	5	18	6	26*
CCN1CCN(c2c(Cl)cccc2NC(=O)c2cc3ccccc3o2)CC1	4	2	-2	2	4	-1	.
SMILES	PAFAH2 FP inh	pPAFAH inh	EBNA-1 inh	PAFAH1B3 inh	ZTA DNA inh	PAFAH1B2 FP inh	pPAFAH confirm
COc1ccccc1NC(=O)COC(=O)C12CC3CC(CC(Br)(C3)C1)C2	0	3	.	16	.	30*	.
N/C(=N\OC(=O)c1ccc(F)cc1)c1ccc(Br)cc1	-1	-5	-1	3	10	2	.
CCN1C(=O)C2C(c3ccccc3F)NC(Cc3ccc(O)cc3)(C(=O)OC)C2C1=O (centres undefined)	7	48*	-11	7	-1	7	2
N#C/C(=C(/O)c1ccc2c(c1)OCO2)c1nc2cc(C(F)(F)F)ccc2s1	19	38*	-8	11	-23	89*	60*
CCN(CC)S(=O)(=O)c1ccc(Cl)c(NC(=O)COC(=O)/C=C/c2ccc(O)c(OC)c2)c1	75*	37*	3	0	-25	-3	13
COc1cccc(CN2CCN(S(=O)(=O)c3ccc(Br)cc3)CC2)c1	4	-2	-7	1	3	15	.
C/C(=N\NC(=O)c1cc(O)ccc1O)c1cccc(NC(=O)c2cccc(Cl)c2)c1	11	38*	5	11	-4	7	15
Oc1c(Br)cc(/C=N/NC(=S)NCc2ccco2)cc1Br	22	41*	2	-2	-1	15	57*
CC(C)(C)c1ccc(C(=O)N2CCCN(C(=O)c3ccc(C(C)(C)C)cc3)CC2)cc1	0	3	4	0	-6	3	.
O=C(O)c1ccccc1N/N=C/c1cc(Br)cc(Br)c1O	35*	41*	12	10	-6	12	62*
O=c1nccc(SCc2ccc(Cl)cc2Cl)[nH]1	2	5	-2	7	-7	13	.
COC(=O)c1ccc(=O)c2nc3/c(=C/O)c(O)cc(=O)c3[nH]c12	81*	92*	103*	66*	5	60*	91*
O=C1NN(c2ccc(Br)cc2)C(=O)/C1=C\c1ccc(O)cc1O	24	37*	-14	6	-10	15	25*
CCOC(=O)C(C)/C(C)=N/NC(=O)c1cc2ccccc2cc1O (centres undefined)	4	46*	-2	4	-2	2	4
CN1CCN(CC(=O)Nc2c(C#N)cnn2-c2ccccc2)CC1	.	8	-5	.	-17	.	.
Cc1ccc(SCc2cc(=O)c3c(=O)n(-c4ccccc4)[nH]c3[nH]2)cc1	25	46*	3	14	-5	25*	21
